Assay results published in PubChem BioAssay AID1159580 (chemical genetic matrix, 2015).
Among all 5,500 compounds or so, about 2,000 (36%) were called active. Roughly 18% stayed inconclusive and do not appear here. Cut-off read from the data, not from the text of the source: active = normalized growth mostly below about 0.91 (no sharp cut-off); inconclusive = no clear call, values can overlap the other calls; inactive = mostly above about 0.92. The list shows a part of the results.

Experiment: chemical genetic growth profiling, strain panel (AID 1159580);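 note: tested at 20 µM; growth read once vehicle control cultures reached saturation at 30 °C; 1 = growth at the plate median or of vehicle wells; lower values mean less growth of the strain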
Conditions: S. cerevisiae deletion strains, growth OD
[1] = locus YAL013W, strain DEP1, stronger effect = lower value
[2] = locus YAL040C, strain CLN3, stronger effect = lower value
[3] = locus YER002W, strain NOP16, stronger effect = lower value
[4] = locus YGR078C, strain PAC10, stronger effect = lower value
[5] = locus YNL175C, strain NOP13, stronger effect = lower value
[6] = locus YNL197C, strain WHI3, stronger effect = lower value
[7] = locus YNL224C, strain SQS1, stronger effect = lower value
[8] = locus YNL322C, strain KRE1, stronger effect = lower value
[9] = locus YOR083W, strain WHI5 (second series), stronger effect = lower value

Measured: normalized growth

CC(C)(CO)Cc1cc(C(C)(C)C)c(O)c(C(C)(C)C)c1
inactive: [1] 0.972 | [2] 0.927 | locus YCL061C, strain MRC1 (second series), stronger effect = lower value 0.975 | locus YDR363W, strain ESC2, stronger effect = lower value 1.02 | [3] 0.968 | [4] 0.978 | locus YGR229C, strain SMI1, stronger effect = lower value 0.898 | [5] 0.954 | [6] 0.959 | [7] 0.962 | [8] 0.975 | [9] 0.951

CC(C)(C=O)Cc1cc(C(C)(C)C)c(O)c(C(C)(C)C)c1
inactive: [1] 1.02 | [2] 0.968 | [3] 0.98 | [4] 1 | locus YMR307W, strain GAS1, stronger effect = lower value 1.02 | locus YNL128W, strain TEP1, stronger effect = lower value 1.02 | [5] 1.02 | [6] 0.989 | [7] 1 | [8] 0.994 | [9] 1.01 | locus YPL055C, strain LGE1, stronger effect = lower value 1.01
